According to the supplement of paper PMC11624193, “Coupling cellular drug-target engagement to downstream pharmacology with CeTEAM” (Nature Communications, 2024):
Several values for one entry are separate records, joined by “and”; a condition that tells them apart may be missing. Equal entries are not always repeated. Structures can show the parent of a compound that is named as a salt.

Target: PARP1 L713F-nLuc biosensor (HCT116) (UniProt P09874)
Assay: PARP1 L713F-nLuc/akaLuc ratio relative to DMSO control (biosensor stabilization) (fold change); higher = more PARP1 biosensor stabilization (target engagement / stabilizer), active = hit call of the paper
Settings: stock concentration (mM; final µM = stock mM x 1): 10; 24 h;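 active = log2 fold change beyond 2 SD from the library mean after excluding viability outliers; inactive = within 2 SD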

Sequence of PARP1 L713F-nLuc biosensor (HCT116) (P09874 whole entry L713F, looked up): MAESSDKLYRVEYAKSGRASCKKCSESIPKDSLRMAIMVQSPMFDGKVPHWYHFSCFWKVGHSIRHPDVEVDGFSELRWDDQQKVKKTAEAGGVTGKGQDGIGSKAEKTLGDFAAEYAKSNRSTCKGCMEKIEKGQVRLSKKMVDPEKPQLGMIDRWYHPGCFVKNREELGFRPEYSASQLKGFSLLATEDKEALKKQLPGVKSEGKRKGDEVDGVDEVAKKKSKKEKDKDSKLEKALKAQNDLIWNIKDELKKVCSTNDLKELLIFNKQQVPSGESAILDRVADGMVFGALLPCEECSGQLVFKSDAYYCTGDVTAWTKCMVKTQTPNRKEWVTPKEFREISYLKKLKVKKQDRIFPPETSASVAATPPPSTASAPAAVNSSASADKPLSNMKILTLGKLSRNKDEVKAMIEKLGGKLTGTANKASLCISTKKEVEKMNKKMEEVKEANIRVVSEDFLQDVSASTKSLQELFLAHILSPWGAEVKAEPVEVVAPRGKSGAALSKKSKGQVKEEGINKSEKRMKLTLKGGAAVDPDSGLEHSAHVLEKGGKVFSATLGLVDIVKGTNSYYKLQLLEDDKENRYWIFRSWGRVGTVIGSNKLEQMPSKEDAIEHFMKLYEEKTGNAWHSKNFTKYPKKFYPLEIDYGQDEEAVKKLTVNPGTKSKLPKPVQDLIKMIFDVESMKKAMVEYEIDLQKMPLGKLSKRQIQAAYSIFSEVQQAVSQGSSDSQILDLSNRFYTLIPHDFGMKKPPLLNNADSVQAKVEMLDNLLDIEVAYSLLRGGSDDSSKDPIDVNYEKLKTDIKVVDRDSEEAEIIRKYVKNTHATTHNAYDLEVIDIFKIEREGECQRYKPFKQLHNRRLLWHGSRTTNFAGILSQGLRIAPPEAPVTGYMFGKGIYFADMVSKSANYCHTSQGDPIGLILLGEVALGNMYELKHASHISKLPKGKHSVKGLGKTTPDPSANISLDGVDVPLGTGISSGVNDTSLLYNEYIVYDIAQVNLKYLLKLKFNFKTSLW

| Compound | PARP1 L713F-nLuc/akaLuc ratio |
| --- | --- |
| COc1cc(N2CCC(N3CCN(C)CC3)CC2)ccc1Nc1ncnc(Nc2ccccc2S(=O)(=O)C(C)C)n1 | 0.97 (inactive) |
| C[C@H](Nc1ncnc2[nH]cnc12)c1cc2ccc(F)cc2nc1-c1ccccn1 | 0.767 (inactive) |
| COc1cc2c(NC3CCN(C)CC3)nc(N3CCCN(C)CC3)nc2cc1OCCCN(C)C | 0.782 (inactive) |
| O=C(c1cc(Cn2c(=O)[nH]c(=O)c3c(F)cccc32)ccc1F)N1CCN(c2ncccn2)CC1 [Senaparib] | 3.98 (active) |
| Cc1nc(-c2cccnc2)sc1C(=O)Nc1ccccc1-c1cn2c(CN3CCOCC3)csc2n1 | 0.883 (inactive) |
| N#Cc1cc(F)cc(Oc2ccc3c(c2C(F)F)[C@@H](O)C(F)(F)S3(=O)=O)c1 | 1.92 (inactive) |
| N=C(NC(=N)N1CCCC1)Nc1ccc(OC(F)(F)F)cc1 | 1.01 (inactive) |
| Cn1cc(-c2cn3nccc3c(-c3cnn([C@]4(CC#N)C[C@@H](C#N)C4)c3)n2)cn1 [Ropsacitinib] | 1.02 (inactive) |
| N#Cc1cccnc1N1CCN(C(=O)c2cccc(Cc3n[nH]c(=O)c4ccccc34)c2)CC1 | 2.72 (active) |
| O=C(c1ccc(C(=O)N2CCC(N3CCCC3)CC2)c(Nc2ccccc2)c1)N1CCC(N2CCCC2)CC1 | 0.936 (inactive) |
| Nc1ncc(-c2cnn(CCO)c2)c2scc(-c3ccc(NC(=O)Nc4cccc(F)c4)cc3)c12 [Ilorasertib (hydrochloride)] | 0.906 (inactive) |
| O=C(Nc1cccc(Cl)c1)Nc1ncc(CCNc2ncnc3ccsc23)s1 [SNS-314 (mesylate)] | 1.11 (inactive) |
| Cc1cnc(Nc2ccc(OCCN3CCCC3)cc2)nc1Nc1cccc(S(=O)(=O)NC(C)(C)C)c1 [Fedratinib] | 0.694 (inactive) |
| CC1(C)c2cccc(C(=O)NO)c2CN1c1cnc(C(F)(F)F)cn1 | 0.913 (inactive) |
| C#Cc1cccc(Nc2ncnc3cc(OCCOC)c(OCCOC)cc23)c1 [Erlotinib] | 0.565 (inactive) |
| Cn1ncc(Cl)c1-c1cc(C(=O)N[C@H](CN)Cc2ccc(F)c(F)c2)oc1Cl | 0.603 (inactive) |

| Compound | PARP1 L713F-nLuc/akaLuc ratio |
| --- | --- |
| N#Cc1cc2cc(CN3CCC(Nc4ncnc5sc(CC(F)(F)F)cc45)CC3)ccc2[nH]1 | 1.05 (inactive) |
| CC(C)c1c(C(=O)Nc2ccccc2)c(-c2ccccc2)c(-c2ccc(F)cc2)n1CC[C@@H](O)C[C@@H](O)CC(=O)O [Atorvastatin Calcium] | 0.363 (inactive) |
| N#Cc1cc(F)cc(Oc2ccc(S(=O)(=O)C(F)F)c3c2CC(F)(F)[C@H]3O)c1 | 0.774 (inactive) |
| Cn1cnc2c(F)c(Nc3ccc(Br)cc3Cl)c(C(=O)NOCCO)cc21 [Selumetinib (AZD6244)] | 0.465 (inactive) |
| Cc1cc(F)c(C(=O)Nc2cccc(-c3nncn3C(C)C)n2)cc1-n1cnc(C2CC2)c1 [Selonsertib (GS-4997)] | 0.908 (inactive) |
| CC[C@@](C)(Nc1ccnc(-c2c[nH]c3ncccc23)n1)C(=O)NCC(F)(F)F [Decernotinib] | 0.707 (inactive) |
| c1cc(SSc2ccns2)sn1 | 1.1 (inactive) |
| CC(C)N(CCCNC(=O)Nc1ccc(C(C)(C)C)cc1)C[C@H]1O[C@@H](n2cc(Br)c3c(N)ncnc32)[C@H](O)[C@@H]1O | 0.82 (inactive) and 0.934 (inactive) |
| O=C(c1cc(Cc2n[nH]c(=O)c3ccccc23)ccc1F)N1CC(CNC2CC2)C1 [Venadaparib] | 5.9 (active) |
| COc1cc2c(NC3CCN(C4CCCCC4)CC3)nc(N3CCCN(C(C)C)CC3)nc2cc1OCCCN1CCCCC1 | 0.886 (inactive) |
| CNc1nc(NC2CCN(Cc3ccc4c(cc(C#N)n4CC45CC(NC=O)(C4)C5)c3C)CC2)c2cc(CC(F)(F)F)sc2n1 | 1.38 (inactive) |
| O=c1c2c([nH]n1-c1nc3ccccc3s1)CCCC2 | 0.788 (inactive) |
| CCOC(=O)NCCCC(=O)NCCc1ccccc1 [Santacruzamate A] | 0.97 (inactive) |
| O=C(NNS(=O)(=O)c1ccccc1)c1cc(-c2ccnnc2)ccc1F | 1.16 (inactive) |
| CCC1=C[C@@H]2CN(C1)Cc1c([nH]c3ccccc13)[C@@](C(=O)OC)(c1cc3c(cc1OC)N(C)[C@H]1[C@@](O)(C(=O)OC)[C@H](OC(C)=O)[C@]4(CC)C=CCN5CC[C@]31[C@@H]54)C2 [Vinorelbine Tartrate] | 0.576 (inactive) |
